Results on 39 compounds are retold here after PubChem BioAssay AID651650 (Sanford-Burnham Center for Chemical Genomics, 2012).

Each structure is given as a SMILES string.

For the experiment, the target named is Neuropilin-1 (Homo sapiens) (UniProt O14786). Kind of experiment: blockers of CendR peptide binding to NRP-1 – biochemical, FP and AlphaScreen panel, dose response (AID 651650). To be noted: NRP-1 b1b2 / RPARPAR peptide binding, FP or AlphaScreen; run 1, at 100 µM (top of the series). For orientation: Bead proximity is the source of the signal in Alpha formats.
Neuropilin-1 (Homo sapiens), sequence (O14786 whole entry, looked up): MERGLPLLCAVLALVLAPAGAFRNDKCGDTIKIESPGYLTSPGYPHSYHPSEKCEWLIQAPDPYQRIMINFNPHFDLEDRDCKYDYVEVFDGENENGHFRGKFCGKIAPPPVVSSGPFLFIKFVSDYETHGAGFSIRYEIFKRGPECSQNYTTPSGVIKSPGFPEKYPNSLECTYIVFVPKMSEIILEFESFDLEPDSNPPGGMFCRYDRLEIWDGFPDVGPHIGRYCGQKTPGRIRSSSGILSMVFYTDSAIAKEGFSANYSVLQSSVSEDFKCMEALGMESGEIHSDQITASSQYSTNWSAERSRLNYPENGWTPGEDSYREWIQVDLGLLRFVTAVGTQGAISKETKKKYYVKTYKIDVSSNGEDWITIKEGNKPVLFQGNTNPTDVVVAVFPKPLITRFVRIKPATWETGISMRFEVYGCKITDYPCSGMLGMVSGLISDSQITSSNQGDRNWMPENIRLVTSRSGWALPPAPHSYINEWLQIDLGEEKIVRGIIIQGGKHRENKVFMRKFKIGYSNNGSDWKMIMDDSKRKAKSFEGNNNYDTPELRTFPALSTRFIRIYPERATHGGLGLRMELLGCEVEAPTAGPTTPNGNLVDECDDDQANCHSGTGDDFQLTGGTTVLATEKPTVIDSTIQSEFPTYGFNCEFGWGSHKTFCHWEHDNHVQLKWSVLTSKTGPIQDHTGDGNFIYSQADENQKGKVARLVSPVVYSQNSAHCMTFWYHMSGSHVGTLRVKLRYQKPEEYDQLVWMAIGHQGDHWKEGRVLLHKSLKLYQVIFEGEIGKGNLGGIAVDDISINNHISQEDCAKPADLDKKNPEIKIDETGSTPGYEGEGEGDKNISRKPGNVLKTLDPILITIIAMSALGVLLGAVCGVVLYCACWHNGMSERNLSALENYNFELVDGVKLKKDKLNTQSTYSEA
For `CSc1nc2ccccc2c(=O)n1C1CCOC(C)(C)C1` (centres undefined), the inhibition (in general, the change of the read-out against control, counted positive when it falls) turned out to be 19.3%. Turning to `Cc1nc(SCc2ccc(C(=O)O)cc2)nc2c1CCCC2`, the inhibition stood at 41.7%. With `COc1ccc(Nc2nc(-c3cccnc3)nc3ccccc23)cn1`, the inhibition is 68.3%. Turning to `COC(=O)n1c(=O)oc2ccccc21`, the inhibition came out at 50%. Next, `O=C(CCC(=O)Nc1ccccc1Cl)NN=C1CCCC1`: 67.6%; `CCOC(=O)Cc1csc(NC(=O)CSc2ncnc3c2cnn3-c2ccccc2Cl)n1`: 11.5%. Regarding `CN1CCC(=NNC(=O)c2ccco2)CC1`, the inhibition turned out to be 17.4%. Consider `Nc1ccc(C#Cc2c(-c3ccsc3)oc3ccc(N4CCOCC4)cc23)cc1`, for which the inhibition worked out at 28.3%.

Turning to `CC1(C)c2ccccc2C(=O)c2ccccc21`, the inhibition is -7.21%. As for `Cc1ccc(C(=O)N2CCN(C34CC5CC(CC(C5)C3)C4)CC2)o1`, the inhibition turned out to be 57.6%. As to `Cc1ccc(-n2c(-c3ccco3)nc3c(cnn3-c3ccc(C)cc3)c2=O)cc1`, the inhibition came out at 50.3%.

With `O=C(Nc1ccc(F)cc1)c1cc(S(=O)(=O)Nc2ccc(F)cc2)cs1`, the inhibition was determined as 2.95%.

Regarding `CCC(=O)Nc1nc2nc(-c3ccccc3)cc(-c3ccccc3)n2n1`, the inhibition turned out to be 37.2%. In the case of `CCOc1ccccc1C1CC(=O)NC2=C1C(=O)CC(C)(C)C2` (centres undefined), the inhibition was 32%. Take `O=C(NCc1ccccc1)c1cccc(S(=O)(=O)N2CCCCC2)c1`: the inhibition was determined as 61.2%. On to `NC(=O)C1=C[C@H](c2ccc(Br)cc2)C[C@H](OCc2ccc(CO)cc2)O1`, for which the inhibition was 36.9%. Next, `CCOC(=O)CNc1ccc2c(c1)OCO2`: 82.2%; `CCOc1cc(C(=O)NCCN2CCOCC2)cc(OCC)c1OCC`: 23.9%. As for `O=C(Nc1cc(C(F)(F)F)ccc1N1CCCC1)C1CC(=O)N(Cc2ccccc2)C1` (centres undefined), the inhibition is 2.78%. Next, `CCNC(=O)C1(C)CCCN(C(=O)c2nc(C)oc2C)C1` (centres undefined): 20.1%. `CC#CCN(Cc1ccco1)C(=O)C1CCC(=O)N(Cc2ccccc2F)C1` (centres undefined): the inhibition is 24.4%. Take `CC(=O)Nc1ccc(Oc2cc(C#N)c(C#N)cc2N2CCOCC2)cc1`: the inhibition stood at 10.4%. Take `CN(C)/N=C/c1ccc(Sc2ccc([N+](=O)[O-])cc2[N+](=O)[O-])o1`: the inhibition was determined as 55.1%. Take `O=C(O)c1ccccc1SCC(=O)N1CCCCC1`: the inhibition turned out to be 52.9%.

For `CCOC(=O)N1CCN(C(=O)Nc2ccc3nc(C)c(C)nc3c2)CC1`, the inhibition is -6.06%. Regarding `CCOC(=O)/C=C/COc1ccccc1[N+](=O)[O-]`, the inhibition was found to be 29.2%.

On to `CN(c1ccc(OCC(=O)OCC(=O)Nc2ccc([N+](=O)[O-])cc2)cc1)S(=O)(=O)c1cccs1`, for which the inhibition amounted to 58.7%. With `CC1CCC(NC(=O)C2CCC(CNS(=O)(=O)c3cccc4cccnc34)CC2)CC1` (centres undefined) the figure was 19%. Next, `Cc1ccc(C(=O)NCCCc2ccccc2)c(C)c1`: 37.1%; `Cc1cccc(-c2noc(CSc3ccccc3)n2)c1`: 0.214%. Next, `Cc1ccc(NC(=O)COc2ncnc3c(Cl)cc(Cl)cc23)cc1[N+](=O)[O-]`: -2.85%; `CCc1cc(C(=O)OC)c(NC(=O)c2ccoc2C)s1`: 41.2%; `CCOc1c2ccc(C(=O)NCCc3cccs3)cc2nn1CC`: -5.4%. On to `Cn1cccc1C1Nc2ccccc2NC2=C1C(=O)CC(C)(C)C2` (centres undefined), for which the inhibition came out at 12.9%. With `Cc1ccc(OCC(=O)Nc2ccc(C)c(S(=O)(=O)N3CCCCCC3)c2)c([N+](=O)[O-])n1` the figure was 44.6%. On to `O=C(O)CCSc1nnc(COc2cccc3cccnc23)n1-c1ccccc1`, for which the inhibition is 52.3%. Next, `CCC1=C(OC(=O)N(CC)CC)N2C(=O)OC(=NCC(=O)OC)[C@]2(C)[C@H]2C1=CC[C@H]1C(=O)N(CC)C(=O)[C@H]12`: 11.6%; `Cc1ccccc1-n1ncc2c1CC(C)(C)CC2NC(=O)c1ccncc1` (centres undefined): 28.1%. Next, `O=C(Nc1cccc2c1CCCC2)c1cc(C2CCCCN2C(=O)CCCc2ccccc2)on1` (centres undefined): -15%.
